AMA1-RON2 inh: qHTS for Inhibitors of AMA1-RON; Towards Development of Antimalarial Drug Lead: Primary Screen | AlphaScreen AMA1-biotinylated RON2 peptide binding | AID 720542, 2013 | Potency, µM (titrated, usually from 58.2 µM), without a hit: at the highest dose activity change, negative = inhibition, usual class: inhibitors | Plasmodium falciparum AMA1 (3D7) - RON2 peptide interaction | 360,000 tested, 0.2% active;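 also: 0% = vehicle wells and -100% = peptide control; nearly all actives have a fitted effect of over 45% in size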
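AMA1 (3D7) with his tag at 25 nM final met compounds first, then biotinylated RON2 peptide at 25 nM; detection used donor plus acceptor beads, 10 µg/mL apiece, read by AlphaScreen after 30 min at room temperature.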
VACV Venus inh: qHTS for Stage-Specific Inhibitors of Vaccinia Orthopoxvirus: Venus Reporter Primary qHTS; Vaccinia virus Venus reporter expression, fluorescence; 330,000 tested, 0.46% active; Potency, µM (top dose mostly 36.5 µM), without a hit: at the highest dose activity change, negative = inhibition, actives largely listed as inhibitors; AID 720580, 2013; calls by dose curve; tested in A549 cells; also: nearly all actives have a fitted effect of over 30% in size
VACV mCherry inh: qHTS for Stage-Specific Inhibitors of Vaccinia Orthopoxvirus: mCherry Reporter Primary qHTS; Potency, µM (highest dose often 36.5 µM), without a hit: at the highest dose activity change, negative = inhibition, hits mostly inhibitors; 310,000 tested, 0.63% active; Vaccinia virus mCherry reporter infection, fluorescence; calls by dose curve; tested in A549 cells; also: nearly all actives have a fitted effect of over 35% in size
Pf growth 96h: Primary qHTS for delayed death inhibitors of the malarial parasite plastid, 96 hour incubation. AID 504834, 2011. 320,000 tested, 6.9% active. Potency, µM (doses to about 28.7 µM), for inactives: at the top dose activity change, negative = inhibition, hits mostly inhibitors. P. falciparum luciferase reporter growth, 96 h
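Luminescence readout: decreased luciferase signal marks inhibited growth of reporter-expressing P. falciparum in infected red cells (2% hematocrit, 0.05% parasitemia final), exposed to compound two generations (96 h, 37 C, 5% CO2).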
Pf growth 48h: Primary qHTS for delayed death inhibitors of the malarial parasite plastid, 48 hour incubation; P. falciparum luciferase growth in erythrocytes, 48 h; Potency, µM (titrated, usually from 28.7 µM), without a hit: top-dose activity change, negative = inhibition, hits mostly inhibitors; 310,000 tested, 5.9% active; AID 504832, 2011
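Compounds are pin-transferred into medium, infected erythrocytes (2% hematocrit, 0.1% parasitemia final) are added, and plates sit one parasite generation at 37 C in 5% CO2. Detection reagent is then added and luminescence measured.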
Numbers without * were called inactive; i = inactive; u = inconclusive; x = no result given; [ ] = another dose, or the depositor's remark. Hits are enriched below; roughly 8.7% of the tested compounds scored in any of these assays. Unless noted, calls follow the shape of the dose curve; as a rule, active = well fitted curve in the direction sought with a large enough effect; inconclusive = small, poorly fitted or top-dose-only effect, or another doubt; inactive = no such curve, though single readings can be large; an effect the other way counts as inactive or inconclusive. Unless noted, % is scaled to controls: 0 for no effect and ±100 for the full control effect; potency is read from the fitted curve at half-maximal effect.

SMILES	AMA1-RON2 inh	VACV Venus inh	VACV mCherry inh	Pf growth 96h	Pf growth 48h
O=C(Cc1ncn[nH]1)NCCc1ccccc1	32.4%	x	x	7.38µM*	x
CCOc1ccc(C(c2c(O)cc(C)n(Cc3ccco3)c2=O)N2CCCCC2)cc1 (stereo not given)	x	-11.0%	-17.0%	x	x
O=C(NCCCCC(NC(=O)C1CCCCC1)C(=O)O)c1ccccc1 (stereo not given)	-1.0%	-0.4%	i	8.28µM*	u
CC1=C(C(=O)OC(C)C)C(c2ccncc2)n2ncnc2N1 (stereo not given)	2.7%	-9.1%	x	x	-1.7%
COC(=O)C1CCCCN1Cc1ccc2c(c1)CN(C(=O)c1ccc(F)cc1)CCO2 (stereo not given)	x	-1.2%	-6.2%	x	x
CN(Cc1cc(Cl)cc(Cl)c1)CC(C(=O)c1ccccc1)c1ccccc1 (stereo not given)	-8.9%	-17.6%	-18.3%	x	x
Cc1cccc(N(C)C(=O)CCNS(=O)(=O)c2ccc3c(c2)CCN3C(=O)C2CC2)c1	x	-1.1%	-12.7%	x	x
Cc1cc(C(C)(C)C)cc(C)c1CCNC(=O)c1c(C)noc1C	-21.2%	-28.2%	-11.6%	8.28µM*	13.1µM*
Cc1cc(C=Nc2ccc(/C=C/c3ccnc4ccccc34)cc2)ccc1N(C)C	x	-2.9%	-3.0%	x	x
CCOc1ccc(NC(=O)COc2ccc(C(=O)NC(C)c3ccc(S(N)(=O)=O)cc3)cc2OC)cc1 (stereo not given)	28.1%	-11.9%	i	u	11.7µM*
O=c1[nH]c(=O)n(C2CCCCCC2)c(O)c1C=NCc1ccc(F)cc1	23.9%	-11.7%	-23.1%	-1.9%	u
O=C(NCCCNCc1ccccc1)c1ccncc1	-6.9%	-4.6%	-1.9%	u	-2.5%
O=C(Nc1ccc(S(=O)(=O)N2CCCCC2)cc1)c1ccco1	-2.8%	-6.7%	-5.4%	-7.6%	u
CN(C)CC(O)CN1C(=O)NC(C)(C)C1=O (stereo not given)	-3.4%	x	x	2.08µM*	12.1%
COc1ccc(NC(=O)c2cccc(S(=O)(=O)N3CCN(c4ccccc4)CC3)c2)c(OC)c1	-29.9%	-10.9%	u	u	10.4µM*
CC1=C(C(=O)OC(C)C)C(c2cccnc2)n2ncnc2N1 (stereo not given)	0.0%	28.2µM*	28.2µM*	u	x
O=C(NCc1ccc(Cl)cc1)c1cnc(N2CCCCC2)c2ccccc12	x	-18.9%	-14.3%	x	x
O=c1[nH]cc(O)c(=O)[nH]1	12.3%	1.6%	-2.6%	15.7%	10.4%
NC(=O)CSc1nc2ccccc2n1Cc1ccccc1	-5.1%	x	x	-16.1%	2.94µM*
COc1cccc(-c2nc(SCC(=O)Nc3ccc4c(c3)OCCO4)c(-c3ccc(C)cc3)[nH]2)c1	x	-9.9%	-12.3%	x	x
O=C(COc1ccccc1Br)Nc1ccc(S(=O)(=O)N2CCCC2)cc1	-9.6%	x	x	u	5.86µM*
CCOC(=O)c1ccc(NC(=O)C(C)NS(=O)(=O)c2ccc(OC)cc2)cc1 (stereo not given)	-9.3%	x	x	2.7%	u
O=c1[nH]cc(F)c(=O)[nH]1	12.1%	-28.4%	5.62µM*	4.65µM*	6.57µM*
C#CCOCCOCCOCCNc1nc(N2CCN(C(=O)Cn3cc(CCCN=C(N)N)nn3)CC2)nc(N2CCN(C(=O)[C@H](CCCCN)n3cc(CCCC)nn3)CC2)n1	-8.0%	-10.8%	i	11.7µM*	11.7µM*
CSc1nnc(-c2cnccn2)n1CCCN1CCCC1=O	2.0%	x	x	7.38µM*	0.0%
SMILES	AMA1-RON2 inh	VACV Venus inh	VACV mCherry inh	Pf growth 96h	Pf growth 48h
Cc1ccccc1Oc1cc(-n2ncc(Cl)c(Cl)c2=O)ncn1	-1.9%	10µM*	u	-28.9%	u
COc1ccccc1N1CCN(CC(=O)c2ccc3ccn(C(C)=O)c3c2)CC1	18.3%	-2.0%	-4.6%	170.6%	x
Cc1ccc(Cl)cc1Nc1nn2c(=O)c3ccc(C(=O)NC(C)c4ccccc4)cc3nc2s1 (stereo not given)	x	-23.6%	u	x	x
CCOC(=O)CN1C(=O)CC(c2ccc([N+](=O)[O-])cc2)C1=O (stereo not given)	-11.1%	x	x	7.38µM*	19.2%
Cc1noc(C)c1C(=O)NCCc1ccc(Cl)cc1	-0.4%	x	x	x	0.0%
C#CCOCCOCCOCCNc1nc(N2CCN(C(=O)Cn3cc(CCCN=C(N)N)nn3)CC2)nc(N2CCN(C(=O)[C@H](C)n3cc(CCCN=C(N)N)nn3)CC2)n1	-2.9%	1.1%	-17.7%	u	u
Cc1cccc(OCC(=O)Nc2nnc(S(=O)(=O)N3CCCCC3)s2)c1	-22.2%	3.6%	6.8%	7.38µM*	18.6%
C#CCN(Cc1ccc(OC)cc1)S(=O)(=O)C=C	x	28.2µM*	u	x	x
Cc1ccc(CC(=O)NCc2nc(-c3ccccc3)no2)cc1	x	-7.6%	-8.4%	x	x
CC(=O)OCC(=O)c1ccc2ccn(C(C)=O)c2c1	-2.9%	x	x	10.4µM*	3.8%
O=C(NC1CCCC1)c1cc(COc2ccc3ncccc3c2)on1	-8.2%	x	x	-6.0%	-20.5%
CC(C)NC(=S)N(C)C1(c2ccccc2Cl)CCCCC1=O (stereo not given)	-7.6%	x	x	-0.4%	2.6%
NC(=O)[C@@H]1CCCN1C(=O)CCN1Cc2ccccc2OC(c2ccccc2F)C1 (stereo not given in full)	x	-7.1%	-10.6%	x	x
Cc1cc(C)cc(Oc2nc3c(c(=O)n(C)c(=O)n3C)n2Cc2ccc(F)cc2)c1	x	-12.4%	i	x	x
CCN(CC)C(=O)c1cc(-c2ccc(Cl)cc2)on1	x	-1.1%	-14.5%	x	x
COC(=O)c1sc(N2C(=O)c3oc4ccc(C)cc4c(=O)c3C2c2ccc(OC)cc2)nc1C (stereo not given)	x	-15.6%	-12.6%	x	x
Cc1ccc2c(c1)c1c3n2CC(=C2C(=O)OC(C)(C)OC2=O)NC3CCC1 (stereo not given)	9.5%	-10.6%	u	0.185µM*	u
CCOC(=O)C1=C(C)OC(N)=C(C#N)C1c1cc2ccccc2nc1N1CCCCC1 (stereo not given)	0.6%	1.4%	-11.2%	1.31µM*	-12.4%
O=C(C=Cc1ccccc1)NCCNC(=O)C=Cc1ccccc1	16.9%	2.9%	-10.6%	x	x
N#CCC1c2ccccc2CCN1C(=O)Nc1ccc(C(F)(F)F)cc1 (stereo not given)	27.2%	x	x	5.86µM*	13.1µM*
COc1ccc(CNC(=O)Cn2nc(C)c3nn(-c4ccc(Cl)cc4)c(C)c3c2=O)cc1	x	-18.1%	-16.3%	x	x
COC(=O)C1=C(C)N(c2cc(C)cc(C)c2)/C(=C/c2ccco2)C1=O	0.0%	-15.6%	-0.7%	4.9%	8.28µM*
O=C1NC[C@H](Cc2ccc(O)cc2)N(CCc2cccc(F)c2)C1=O	-15.7%	-11.5%	-8.4%	x	x
COc1ccc(C(NC(=O)N2CC(C)OC(C)C2)C(Cl)(Cl)Cl)cc1F (stereo not given)	-1.4%	-2.7%	-10.5%	3.29µM*	13.1µM*

From PubChem BioAssay
